Mdm2-MdmX inh: inhibitors of human Mdm2/MdmX interaction; O15151+Q00987; inhibition, % at 8 µM; AID 485346; actives 3% (n = 330,000); SaOS-2 split-luciferase Mdm2/MdmX complementation, luminescence;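 active = inhibition of at least 50% at 8 µM in the primary screen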
Target sequence (O15151 whole entry, looked up): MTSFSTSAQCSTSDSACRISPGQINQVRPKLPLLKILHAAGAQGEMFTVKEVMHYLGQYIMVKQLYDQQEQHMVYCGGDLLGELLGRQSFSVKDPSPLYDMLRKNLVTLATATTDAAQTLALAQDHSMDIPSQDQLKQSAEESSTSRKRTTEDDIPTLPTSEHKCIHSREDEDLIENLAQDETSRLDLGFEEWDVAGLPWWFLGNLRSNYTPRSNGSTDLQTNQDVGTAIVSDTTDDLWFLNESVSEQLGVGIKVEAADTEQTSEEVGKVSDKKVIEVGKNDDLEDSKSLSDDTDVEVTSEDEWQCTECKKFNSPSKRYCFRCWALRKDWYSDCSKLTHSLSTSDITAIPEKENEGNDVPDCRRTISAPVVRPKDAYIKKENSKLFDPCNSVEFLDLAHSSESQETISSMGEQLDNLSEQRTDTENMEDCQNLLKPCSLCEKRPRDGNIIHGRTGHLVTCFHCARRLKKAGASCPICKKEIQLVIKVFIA
Target sequence (Q00987 whole entry, looked up): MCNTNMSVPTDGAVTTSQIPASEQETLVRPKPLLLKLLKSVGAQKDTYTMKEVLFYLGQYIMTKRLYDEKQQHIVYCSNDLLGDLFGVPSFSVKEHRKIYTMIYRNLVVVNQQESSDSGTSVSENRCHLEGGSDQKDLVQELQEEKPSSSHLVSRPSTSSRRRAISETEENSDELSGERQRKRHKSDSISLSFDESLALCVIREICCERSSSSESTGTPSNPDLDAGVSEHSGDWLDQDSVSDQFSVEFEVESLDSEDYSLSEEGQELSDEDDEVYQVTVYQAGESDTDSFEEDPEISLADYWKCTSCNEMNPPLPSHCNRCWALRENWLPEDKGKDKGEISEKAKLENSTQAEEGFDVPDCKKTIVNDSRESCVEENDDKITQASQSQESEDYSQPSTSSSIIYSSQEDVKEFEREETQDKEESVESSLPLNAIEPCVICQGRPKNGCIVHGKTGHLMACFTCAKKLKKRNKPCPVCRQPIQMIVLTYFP
Jurkat NFkB inh: lowers PMA/ionomycin-induced NF-kB signal in Jurkat cells; PMA/ionomycin-induced NF-kB luciferase reporter, luminescence; inhibition, % at 4 µM; actives 0.53% (n = 330,000); in the data active = inhibition above about 50%
Beta apoptosis: blocks beta cell apoptosis; actives 0.8% (n = 300,000); protection from apoptosis, % (concentration not given with the values); INS-1E cytokine-induced death, ATP luminescence, 48 h; percent of positive-control rescue, neutral wells zero;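 active = Every replicate reaches about 75%, or at least half do and their mean reaches it too, limit read from the data; inconclusive = At least half of replicates reach the limit but their mean does not; inactive = Under half of replicates reach the limit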;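 note: higher means more ATP so stronger rescue from cytokine killing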
697 NFkB inh: lowers PMA/ionomycin-induced NF-kB signal in 697 B cells; 697 B-cell NF-kB luciferase reporter, 16 h; inhibition, % at 4 µM; actives 0.33% (n = 330,000); in the data active = inhibition above about 35%
CSC inhib: cancer stem cell inhibition | cancer stem cell-like cells viability, luminescence | inhibition, % at 7.5 µM | actives 1.1% (n = 300,000); in the data active = inhibition above about 75%; inconclusive = no clear call, values can overlap the other calls; tested in HMLE shEcad cells
Gli-Sufu antag: antagonists of Gli-Sufu signaling | actives 0.74% (n = 340,000) | inhibition, % at 5 µM | Sufu-KO-LIGHT fibroblasts, Gli luciferase reporter luminescence;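 active = inhibition above about 55%, limit read from the data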
697 NFkB conf: inhibitors of the PMA/ionomycin-induced NF-kB reporter in 697 B cells, retest | actives 35% (n = 2,000) | inhibition, % at 4 µM | shares compounds with 697 NFkB inh | 697 B-cell NF-kB luciferase, 16 h; in the data active = inhibition mostly above about 28%, no sharp cut-off; inactive = mostly below about 22%
Mdm2-MdmX conf: human Mdm2/MdmX binding inhibition, confirmed; AID 489028; luminescent assay; actives 55% (n = 10,000); shares compounds with Mdm2-MdmX inh; inhibition, % at 8 µM; in the data active = inhibition above about 40%
Full FLuc ctr: counter-screen for Mdm2/MdmX inhibitors: full-length luciferase; actives 77% (n = 6,200); AID 504607; inhibition, % at 8 µM; shares compounds with Mdm2-MdmX inh; SaOS-2 full-length luciferase counterscreen, luminescence;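 active = mean inhibition at 8 µM reaching about 37%, which flags the compound as non-specific, limit read from the data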;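 note: p53-null SaOS-2 cells with luciferase driven by a doxycycline-inducible promoter; compound on cells about two nights before reading with doxycycline added after day one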
Gli antag conf: Gli-SUFU antagonism confirmation, single concentration | shares compounds with Gli-Sufu antag | Sufu-KO-LIGHT cells, Gli luciferase reporter, luminescence | inhibition, % at 5 µM | actives 40% (n = 2,500) | AID 602428;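 active = mean inhibition at 5 µM reaching about 45%, limit read from the data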
SufuKO cytotox: cytotoxicity counter-screen for Gli-SUFU antagonists; actives 32% (n = 2,500); cytotoxicity, % at 5 µM; shares compounds with Gli-Sufu antag; AID 651994; Sufu-KO-LIGHT cells cytotoxicity, ATP luminescence;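 active = mean cytotoxicity at 5 µM above about 25%, limit read from the data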;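 note: cells exposed to compound overnight for roughly 16 to 18 hours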
Wnt3a counter: inhibits Wnt3a reporter, counter-screen for Gli-SUFU antagonists; AID 651995; actives 20% (n = 2,500); inhibition, % at 6.25 µM; Wnt-LIGHT cells, Wnt3a-driven luciferase reporter, luminescence; shares compounds with Gli-Sufu antag;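 active = mean inhibition above about 25%, limit read from the data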
A number is an active result. An excerpt weighted towards active compounds, which were near 4.5% of everything screened.

`CCOC(=O)Cc1ccc(NC(=O)c2ccc(C(C)(C)C)cc2)cc1` gave Mdm2-MdmX inh inactive, Jurkat NFkB inh inactive, Beta apoptosis inactive, 697 NFkB inh 89.7, CSC inhib inactive, Gli-Sufu antag 60.1, 697 NFkB conf 64.0, Gli antag conf 67.9, SufuKO cytotox inactive and Wnt3a counter 100.9.
Screening Cc1nn(C(C)(C)C)c(C)c1/C=N/OC(=O)Nc1ccc(Cl)c(Cl)c1 returned Mdm2-MdmX inh inactive, Jurkat NFkB inh inactive, Beta apoptosis inactive, 697 NFkB inh 52.0, CSC inhib inactive, Gli-Sufu antag 87.9, 697 NFkB conf 69.4, Gli antag conf 88.8, SufuKO cytotox inactive and Wnt3a counter 102.8.
For Nc1c(C(=O)CSc2nc3ccccc3o2)c(=O)[nH]c(=O)n1C1CC1 the results were Mdm2-MdmX inh 80, Jurkat NFkB inh inactive, Beta apoptosis inactive, 697 NFkB inh inactive, Gli-Sufu antag inactive, 697 NFkB conf inactive and Mdm2-MdmX conf inactive.
For CC(=O)c1ccc(N/N=C(/C(N)=O)C2=NC(C)(C)Cc3ccccc32)cc1 the results were Mdm2-MdmX inh 63, Jurkat NFkB inh inactive, Beta apoptosis inactive, 697 NFkB inh inactive, CSC inhib inactive, Gli-Sufu antag inactive, 697 NFkB conf inactive, Mdm2-MdmX conf inactive and Full FLuc ctr 63.
`C/C(=N/NC(=O)c1nnn(-c2nonc2N)c1-c1ccccc1)c1ccc2c(c1)OCO2` gave Mdm2-MdmX inh inactive, Jurkat NFkB inh inactive, Beta apoptosis inactive, 697 NFkB inh inactive, CSC inhib inactive, Gli-Sufu antag inactive, Gli antag conf inactive, SufuKO cytotox inactive and Wnt3a counter inactive.
`O=C(CCc1nnc2ccc(NCc3ccccc3)nn12)NC1CCCCC1` gave Mdm2-MdmX inh inactive, Jurkat NFkB inh inactive, 697 NFkB inh inactive, CSC inhib inactive and Gli-Sufu antag inactive.
Cc1c(F)cccc1NS(=O)(=O)c1ccc2c(c1)n(C)c(=O)c(=O)n2C was read as Mdm2-MdmX inh inactive, Jurkat NFkB inh inactive, Beta apoptosis inactive, 697 NFkB inh inactive, CSC inhib inactive, Gli-Sufu antag inactive, Gli antag conf inactive, SufuKO cytotox inactive and Wnt3a counter inactive.
For CC(=O)/C(C#N)=C1\NC(=O)C(Cc2ccccc2)S1 (stereo not drawn) the results were Mdm2-MdmX inh inactive, Jurkat NFkB inh inactive, Beta apoptosis inactive, 697 NFkB inh inactive, CSC inhib inactive, Gli-Sufu antag inactive and 697 NFkB conf inactive.
`O=C(NCc1ccccc1)c1ccc(C(=O)N(C2CCCCC2)C2CCCCC2)cc1` gave Mdm2-MdmX inh inactive, Jurkat NFkB inh inactive, Beta apoptosis inactive, 697 NFkB inh 35, CSC inhib inactive, Gli-Sufu antag inactive and 697 NFkB conf inactive.
`C=CCn1c(=O)c2c(nc(-n3nc(C)cc3C)n2C)n(C)c1=O` gave Mdm2-MdmX inh inactive, Jurkat NFkB inh inactive, Beta apoptosis inactive, 697 NFkB inh inactive, CSC inhib inactive and Gli-Sufu antag inactive.
Screening CCCc1c(NC(=O)Nc2ccc(Cl)cc2Cl)cnn1-c1ccccc1 returned Mdm2-MdmX inh 86, Jurkat NFkB inh inactive, 697 NFkB inh inactive, CSC inhib inactive, Gli-Sufu antag inactive, 697 NFkB conf inactive, Mdm2-MdmX conf 75 and Full FLuc ctr 43.
Screening COc1cc(/C=C/C(=O)OCC(=O)NCCN2C(=O)CSC2=O)ccc1OCC#N returned Mdm2-MdmX inh inactive, Jurkat NFkB inh inactive, Beta apoptosis inactive, 697 NFkB inh inactive and CSC inhib inactive.
For Cc1ccnc(N=O)c1 the results were Mdm2-MdmX inh inactive, 697 NFkB inh inactive and Gli-Sufu antag inactive.
`Cc1nc2ccccc2c2oc(C(=O)N3CCN(c4ccc([N+](=O)[O-])cc4)CC3)cc12` gave Mdm2-MdmX inh 85.7, Jurkat NFkB inh inactive, Beta apoptosis inactive, 697 NFkB inh inactive, CSC inhib inactive, Gli-Sufu antag 59.1, Mdm2-MdmX conf inactive, Gli antag conf inactive, SufuKO cytotox 28.1 and Wnt3a counter inactive.
Screening Cc1ccc(CNC(=O)c2ccc3c(=O)c(O)c(-c4ccc(C)cc4)[nH]c3c2)cc1 returned Mdm2-MdmX inh 58.4, Jurkat NFkB inh inactive, Beta apoptosis inactive, 697 NFkB inh inactive, CSC inhib inactive, Gli-Sufu antag 65.8, Mdm2-MdmX conf 55.2, Full FLuc ctr inactive, Gli antag conf 63.0, SufuKO cytotox inactive and Wnt3a counter 70.1.
`O=C(O)c1ccc(NC2=C(Cl)C(=O)c3ccccc3C2=O)cc1` gave Mdm2-MdmX inh 100.3, Jurkat NFkB inh inactive, Beta apoptosis inactive, 697 NFkB inh inactive, CSC inhib 102.3, Gli-Sufu antag inactive, Mdm2-MdmX conf 91.2 and Full FLuc ctr 53.0.
Cc1ccc(-c2nsc3c(N4CCC(C(N)=O)CC4)ncnc23)cc1 was read as Mdm2-MdmX inh inactive, Jurkat NFkB inh inactive, Beta apoptosis inactive, 697 NFkB inh 78, CSC inhib inactive, Gli-Sufu antag inactive and 697 NFkB conf 53.
Screening Cc1cccc(NS(=O)(=O)c2ccc(C(=O)N3CCCCCC3)cc2)c1C returned Mdm2-MdmX inh inactive, Jurkat NFkB inh inactive, Beta apoptosis inactive, 697 NFkB inh inactive and Gli-Sufu antag inactive.
Screening Cc1ccc(N=c2c([N+](=O)[O-])nn(-c3ccc4c(c3)OCCO4)n2O)cc1F returned Mdm2-MdmX inh 79.6, Jurkat NFkB inh inactive, Beta apoptosis inactive, 697 NFkB inh inactive, CSC inhib inactive, Gli-Sufu antag 61.0, Mdm2-MdmX conf 94.8, Full FLuc ctr inactive, Gli antag conf 64.7, SufuKO cytotox inactive and Wnt3a counter 69.8.
Screening O=C(O)c1nn(CCOc2c(Cl)cccc2Cl)c(=O)c2ccccc12 returned Mdm2-MdmX inh 69, Jurkat NFkB inh inactive, Beta apoptosis inactive, 697 NFkB inh inactive, CSC inhib inactive, Gli-Sufu antag inactive, 697 NFkB conf inactive, Mdm2-MdmX conf 54 and Full FLuc ctr 44.
CCC(CO)Oc1cc(NCc2ccccc2O)c2ncn(C(C)C)c2c1 (stereo not drawn) was read as Mdm2-MdmX inh inactive, Jurkat NFkB inh inactive, Beta apoptosis inactive, 697 NFkB inh 45, Gli-Sufu antag inactive and 697 NFkB conf 46.
